These results are taken from PubChem BioAssay (NCATS).

Assay [1] in a line: qHTS profiling for inhibitors of Plasmodium falciparum (DD2) proliferation (AID 743323). The conditions noted are these: lower = more inhibition; at 28.7 µM (top of the series). The method, boiled down:
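1536-well qHTS; infected RBCs 0.3% parasitemia/2.5% Hct final; cpd 72 h 37 C 5% CO2; lysis buffer + SYBR Green I, o/n RT dark; FI 485/535; norm. to 0.29 uM artemisinin and DMSO, plate-stack corrected.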

Assay [2] is described as follows: qHTS profiling for inhibitors of Plasmodium falciparum (HB3) proliferation (AID 743324; active = well fitted curve in the direction sought with a large enough effect; an effect the other way counts as inactive or inconclusive;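 also: 100% = DMSO vehicle wells and 0% = artemisinin-treated control wells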). As to conditions: Plasmodium falciparum HB3 blood-stage proliferation; at 28.7 µM (top of the series). In short, it runs like this:
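P. falciparum HB3 grown in erythrocytes (0.3% parasitemia, 2.5% hematocrit final) with compound for 72 h at 37 C, 5% CO2. Parasite DNA detected by SYBR Green after saponin/triton lysis overnight; normalized to 0.29 uM artemisinin and DMSO.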

Assay [3] can be described thus: qHTS profiling of the MIPE4 collection as inhibitors of Plasmodium falciparum (3D7) proliferation (AID 743344).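 Also: scaled between DMSO vehicle wells and 0.29 µM artemisinin as full inhibition.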 As to conditions: P. falciparum 3D7 in erythrocytes, SYBR Green DNA fluorescence, 72 h; at 28.5 µM (top of the series) unless noted. In short, it runs like this: (§1)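 Erythrocytes infected with P. falciparum (0.3% parasitemia, 2.5% hematocrit) incubated with compounds 72 h at 37 C, 5% CO2. Lysis with saponin/Triton buffer containing SYBR Green I, overnight at room temperature in the dark; DNA fluorescence (485/535 nm) normalised to 0.29 uM artemisinin and DMSO.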

Assay [4] in a line: qHTS profiling of the MIPE4 collection as inhibitors of Plasmodium falciparum (DD2) proliferation (AID 743345). The conditions noted are these: P. falciparum Dd2 in erythrocytes, SYBR Green DNA, 72 h; at 28.5 µM (top of the series) unless noted. The method, boiled down: as §1
Assay [5] can be described thus: qHTS profiling of the MIPE4 collection as inhibitors of Plasmodium falciparum (DD2) proliferation (Rep 2) (AID 743346). As to conditions: P. falciparum Dd2 in erythrocytes, SYBR Green DNA, 72 h; at 28.5 µM (top of the series) unless noted. In short, it runs like this:
as §1

A short description of assay [6]: qHTS profiling of the MIPE4 collection as inhibitors of Plasmodium falciparum (HB3) proliferation (AID 743347).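 Also: plate controls were DMSO vehicle wells for no effect and artemisinin wells for full effect.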 The conditions noted are these: P. falciparum HB3 in erythrocytes, SYBR Green DNA, 72 h; at 28.5 µM (top of the series) unless noted. In short, it runs like this: as §1
Assay [7] can be described thus: High-throughput drug toxicity screening in the BPDCN cell line Gen2.2 (AID 1224824).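 Also: cells exposed to compounds for 48 h before reading.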 As to conditions: Gen2.2 BPDCN cells; at 45.8 µM (top of the series) unless noted. In short, it runs like this:
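Gen2.2 cells (500/well) in phenol red-free RPMI with 10% FBS were exposed to compounds for 48 h at 37 °C, 5% CO2. Viability was read by CellTiter-Glo luminescence and normalized to DMSO (100%) and 9.2 uM bortezomib (0%).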

Assay [8] is described as follows: High-throughput drug toxicity screening in the BPDCN cell line Cal-1 (AID 1224825). The conditions noted are these: Cal-1 BPDCN cell viability, qHTS; at 45.8 µM (top of the series) unless noted. The method, boiled down:
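500 Cal-1 cells/well, RPMI + glutamine + 10% FBS (phenol red-free); cpd added by pin tool; 48 h, 37C, 5% CO2; CTG 15 min RT, lumi read. Normalised: DMSO 100%, bortezomib 9.2 uM 0%.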

Assay [9] is described as follows: qHTS assay for measurement of the activity of small molecule inhibitors on Zika virus induced Caspase-3 activity in human iPSC derived neural progenitor cells (hNPCs) (AID 1224857; active = well fitted curve in the direction sought with a large enough effect; an effect the other way counts as inactive or inconclusive; also: % of control where 0% means no effect; nearly all actives have a fitted effect of over 65% in size). The method, boiled down:
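After overnight (16–20 h) culture at 350 cells/well, hNPCs get compound, then ZIKV 2 FFU/cell one hour later. Six hours on, Caspase-Glo 3/7 is added and luminescence measured.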

A short description of assay [10]: qHTS assay for measurement of the activity of small molecule inhibitors on Zika virus induced Caspase-3 activity in human astrocytoma cells (AID 1224859; active = well fitted curve in the direction sought with a large enough effect; an effect the other way counts as inactive or inconclusive;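 also: plate controls were ZIKV-infected untreated cells for no effect and uninfected cells for full effect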). In short, it runs like this:
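Inhibition of Zika-induced caspase-3/7 activity: SNB-19 cells, 1 h compound pretreatment, ZIKV 2 FFU/cell for 6 h at 37 C, Caspase-Glo luminescence read-out.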

The nature of assay [11]: qHTS Assay for Identifying Gametocytocidal Compounds (AID 743244; active = well fitted curve in the direction sought with a large enough effect; an effect the other way counts as inactive or inconclusive;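 also: % is scaled to controls: 0 for no effect and ±100 for the full control effect; actives lower the fluorescent signal which means gametocytes are killed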). As to conditions: P. falciparum 3D7 stage III-V gametocytes, alamarBlue, 72 h; max response: stronger effect = lower value. The method, boiled down: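 Using 20,000 stage III–V 3D7 gametocytes per well, compounds were incubated 72 h under 37 °C/5% CO2. Viability was then assessed by 24 h alamarBlue reduction, measured fluorometrically at 525/598 nm.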

Inconclusive results are not listed. Calls of active or inactive are those of the source. Unless noted, no rule for the calls is given here.

Take `Clc1ccc(-c2nc3sccn3c2C=NOCc2ccc(Cl)c(Cl)c2)cc1`: in [1], the activity, percent of control stood at 101%. The remaining proliferation (% of control), lower = more inhibition in assay [2] stood at 103%. For the same compound, the parasite growth, % of DMSO control in assay [3] was 30.7%. For the same compound, the parasite growth remaining, % of DMSO control (lower = more inhibition) in assay [4] amounted to 51.5%. For the same compound, the parasite growth, % of control (lower = inhibition) in assay [5] turned out to be 122%. The growth, % of control in assay [6] amounted to 43.2%. For the same compound, the cell viability, % of control (lower = more cytotoxic) in [7] was found to be 111%. Further, the viability (% of control) in assay [8] amounted to 116%. For the same compound, the Potency result in assay [9] and in assay [10] was “inactive” throughout.
Consider `CN(C)C1CCN(C(=O)c2ccc(NC(=O)Nc3nc(N4CCOCC4)nc(N4CCOCC4)n3)cc2)CC1`, for which the activity, percent of control in [1] came to 2%. Moreover, in [2], the remaining proliferation (% of control), lower = more inhibition is 2.09%. Moreover, the parasite growth, % of DMSO control in assay [3] came to 5.78%. In assay [4], the parasite growth remaining, % of DMSO control (lower = more inhibition) was 7.83%. Besides, the parasite growth, % of control (lower = inhibition) in [5] is 9.5%. Besides, in assay [6], the growth, % of control was 4.82%. Further, the cell viability, % of control (lower = more cytotoxic) in assay [7] came out at 6.71%. Besides, the viability (% of control) in assay [8] came out at 12.5%. Besides, the Potency entry in assay [9] and in assay [10] was “inactive” in each case.
Take `CN1[C@@H]2CCC[C@@H]1CC(NC(=O)c1nn(C)c3ccccc13)C2` (stereo partly drawn): the cell viability, % of control (lower = more cytotoxic) in assay [7] is 97.5%. Besides, the viability (% of control) in assay [8] is 105%.
In the case of `COc1cc2ncnc(Nc3ccc(F)c(Cl)c3)c2cc1OCCCN1CCOCC1`, the cell viability, % of control (lower = more cytotoxic) in [7] is 14.5% [at 92.2 µM]. Moreover, the viability (% of control) in assay [8] was 4.41% [at 92.2 µM].
As to `CCOC(CN1C(=O)[C@](CC(=O)Nc2ccc(C)cc2)(NC(=O)Nc2ccc(C)cc2)c2ccccc21)OCC`, the activity, percent of control in [1] was found to be 23.7%. Besides, the remaining proliferation (% of control), lower = more inhibition in assay [2] was 10.1%. Also, the parasite growth, % of DMSO control in assay [3] stood at 14%. Besides, the parasite growth remaining, % of DMSO control (lower = more inhibition) in assay [4] is 38.2%. The parasite growth, % of control (lower = inhibition) in assay [5] was 26.1%. Moreover, the cell viability, % of control (lower = more cytotoxic) in assay [7] was 45.2%. The viability (% of control) in [8] worked out at 46.4%. The Potency entry in assay [9] and in assay [10] was “inactive” in each case.
As to `CNC(=O)c1ccccc1Sc1ccc2c(C=Cc3ccccn3)n[nH]c2c1`, the cell viability, % of control (lower = more cytotoxic) in assay [7] worked out at 311%. For the same compound, the viability (% of control) in [8] was 28.2%.
For `CCOc1ccc(Nc2nc(-c3c(C)nc4ccccn34)cs2)cc1`, the activity, percent of control in assay [1] is 5.76%. Further, the remaining proliferation (% of control), lower = more inhibition in [2] was 7.43%. Also, the parasite growth, % of DMSO control in [3] worked out at 11.9%. The compound also had a parasite growth remaining, % of DMSO control (lower = more inhibition) in [4] of 17.3%. The parasite growth, % of control (lower = inhibition) in assay [5] came out at 15.8%. In [6], this compound registered a growth, % of control of 4.43%. Also, the cell viability, % of control (lower = more cytotoxic) in assay [7] was determined as 11%. Further, the viability (% of control) in [8] is 7.46%. The Potency entry in assay [9] and in [10] was “inactive” each time.
In the case of `CC(=O)O[C@]1(C(C)=O)CC[C@@H]2[C@@H]3C[C@H](C)C4=CC(=O)CC[C@]4(C)[C@H]3CC[C@@]21C`, the parasite growth, % of DMSO control in assay [3] stood at 24.9%. The parasite growth remaining, % of DMSO control (lower = more inhibition) in [4] stood at 89%. The parasite growth, % of control (lower = inhibition) in assay [5] was found to be 22%. Besides, the cell viability, % of control (lower = more cytotoxic) in assay [7] stood at 75.1%. The viability (% of control) in assay [8] came to 95.7%. In addition, the Potency entry in [9] and in assay [10] was “inactive” in each case.
Take `CO[C@H]1C[C@@H]2CC[C@@H](C)[C@@](O)(O2)C(=O)C(=O)N2CCCC[C@@H]2C(=O)O[C@H]([C@H](C)C[C@@H]2CC[C@H](OCCO)[C@H](OC)C2)CC(=O)[C@H](C)C=C(C)[C@@H](O)[C@@H](OC)C(=O)[C@H](C)C[C@H](C)C=CC=CC=C1C`: in assay [1], the activity, percent of control is -0.639%. The remaining proliferation (% of control), lower = more inhibition in [2] was -1.24%. This compound also showed a parasite growth, % of DMSO control in [3] of 4.95%. Moreover, in assay [4], the parasite growth remaining, % of DMSO control (lower = more inhibition) turned out to be 7.69%. In [5], the parasite growth, % of control (lower = inhibition) is 8.53%. Moreover, the growth, % of control in assay [6] is 3.94%. In assay [7], the cell viability, % of control (lower = more cytotoxic) worked out at 10.1%. Further, the viability (% of control) in assay [8] was 12.7%. The Potency result in assay [9] and in assay [10] was “inactive” throughout.
For the compound `N#Cc1ccc(NC(=O)Nc2ccccc2Br)c2n[nH]nc12`, the activity, percent of control in assay [1] was 69.6%. Moreover, the remaining proliferation (% of control), lower = more inhibition in assay [2] is 37.3%. This compound also showed a parasite growth, % of DMSO control in [3] of 7.67%. This compound also showed a parasite growth remaining, % of DMSO control (lower = more inhibition) in assay [4] of 65.9%. In addition, in assay [5], the parasite growth, % of control (lower = inhibition) came out at 21.8%. This compound came in with a growth, % of control in assay [6] of 7.81%. The cell viability, % of control (lower = more cytotoxic) in [7] was determined as 183%. For the same compound, the viability (% of control) in assay [8] is 14.7%. For the same compound, the Potency entry in assay [9] and in assay [10] was “inactive” each time.
For `CC(C)C(=O)Nc1ncc(-c2cc(C(F)F)nn2-c2c(Cl)cccc2Cl)s1`, the max response in [11] was 17% (inactive). The activity, percent of control in [1] is -0.314%. In addition, the remaining proliferation (% of control), lower = more inhibition in assay [2] is -0.0078%. This compound also displayed a parasite growth, % of DMSO control in [3] of 9.88%. For the same compound, the parasite growth remaining, % of DMSO control (lower = more inhibition) in assay [4] is 13.6%. Besides, the parasite growth, % of control (lower = inhibition) in assay [5] was found to be 18.7%. The compound further returned a growth, % of control in [6] of 11.3%. Besides, in [7], the cell viability, % of control (lower = more cytotoxic) was found to be 113%. For the same compound, in assay [8], the viability (% of control) was determined as 6.45%. The Potency result in assay [9] and in assay [10] was “inactive” throughout.
